{
  "source": "PubChem BioAssay (NCATS)",
  "note": "Inconclusive results are not listed. Activity calls are given as the source filed them. Calls come from the whole dose curve; as a rule, active = well fitted cell-killing curve with a large enough effect; inconclusive = small, poorly fitted or top-dose-only effect, or effect the other way; inactive = flat fitted curve, though single readings scatter. % is set by controls: 0 for no effect and ±100 for the full control effect.",
  "data": [
    {"test_system": "Tov112D", "experiment": "Primary qHTS to identify gynecologic anti-cancer compounds using libraries of approved drugs and bioactive compounds (AID 1345084); note: nearly all actives have a fitted effect of over 55% in size", "settings": "Gynecologic cancer cell panel viability, ATPlite luminescence, 48 h; series mostly up to 57.5 µM; activity change, negative = cytotoxicity: at the top concentration", "in_short": "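Luminescence from the ATPlite ATP-monitoring reagent indicates viable cell number; lower signal means cytotoxicity. Cells received compound 16 h after seeding and were exposed for 48 h across five concentrations.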", "values": [
      {"smiles": "CCc1cc2c(=O)c(-c3nc4ccccc4s3)coc2c(CN2CCCCC2)c1O", "activity change, negative = cytotoxicity": "15.6% [at 25.3 µM] (inactive)"},
      {"smiles": "C=C1C(=O)OC2CC(C)=C(C(C)CCCO[C@@H]3O[C@H](CO)[C@@H](O)[C@H](O)[C@H]3O)C(O)C12", "note": "(stereo not given in full)", "activity change, negative = cytotoxicity": "5.58% [at 25.3 µM] (inactive)"},
      {"smiles": "CCC(C)/C=C(C)/C=C/C1=CC2=C(Cl)C(=O)C(C)(OC(C)=O)C(=O)C2=CN1CCCC(=O)O", "note": "(stereo not given)", "activity change, negative = cytotoxicity": "3.22% [at 25.3 µM] (inactive)"},
      {"smiles": "CC(=O)OC[C@@]12[C@H](O)C[C@]3(C)C(=CCC4[C@@]5(C)CC[C@H](O[C@@H]6O[C@H](C(=O)O)[C@@H](O[C@@H]7O[C@H](CO)[C@@H](O)[C@H](O)[C@H]7O)[C@H](O)[C@H]6O[C@@H]6O[C@H](CO)[C@@H](O)[C@H](O)[C@H]6O)[C@](C)(CO)C5CC[C@]43C)[C@@H]1CC(C)(C)[C@@H](OC(C)=O)[C@@H]2O", "note": "(stereo not given in full)", "activity change, negative = cytotoxicity": "1.86% [at 11.6 µM] (inactive)"},
      {"smiles": "COc1ccc([C@@H]2N[C@H](C(=O)O)Cc3c2[nH]c2ccccc32)cc1CN1CCN(c2ccccc2F)CC1", "activity change, negative = cytotoxicity": "5.71% (inactive)"},
      {"smiles": "CC1=CC(=O)CC(C)(C)C1(O)CCC(C)O", "note": "(stereo not given)", "activity change, negative = cytotoxicity": "11.5% (inactive)"},
      {"smiles": "COc1ccccc1[C@@H]1C2=C(CC(C)(C)CC2=O)Nc2n[nH]c(C(F)(F)F)c21", "activity change, negative = cytotoxicity": "11.5% (inactive)"},
      {"smiles": "CC(C)(OC1OC(CO)C(O)C(O)C1O)C1CCC(O)(CO)C2CC(O)C(C)(O)C2C1", "note": "(stereo not given)", "activity change, negative = cytotoxicity": "8.81% [at 25.3 µM] (inactive)"},
      {"smiles": "CN1C(=O)c2ccccc2-n2c(nc3ccccc3c2=O)/C1=C/c1ccccc1", "activity change, negative = cytotoxicity": "0.615% [at 38.5 µM] (inactive)"},
      {"smiles": "CC(=O)OCC(=O)O[C@@H]1[C@H]2[C@@H](OC(=O)c3ccccc3)[C@@H](C)C[C@]2(O)[C@H](OC(C)=O)C2(C)[C@H]3CC(C)(C)C(=O)[C@@H]3CC1(OC(C)=O)[C@@H]2OC(C)=O", "note": "(stereo not given in full)", "activity change, negative = cytotoxicity": "6.01% [at 25.3 µM] (inactive)"}
    ]}
  ]
}
